# Laboratory results: article PMC5540273 (PLoS ONE, 2017)
# Tested on: STK16
# Details: concentration: 1 μM, replicates: in singlicate; n = 1
# 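Also: KINOMEscan kinase panel screen.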
row,SMILES,%Inh [%]
1,CN1CCC(n2cnc(-c3ccc(F)cc3)c2-c2ccnc(NC3CCNCC3)n2)CC1 [SB-229482],12
2,COc1cc2ncnc(Nc3ccc(OCc4ccccc4Br)c(Cl)c3)c2cc1OC.Cl [GI261590],6
3,CC(=O)Nc1n[nH]c2ncc(-c3ccccc3)cc12 [SB-548492],26
4,CNc1nccc(-c2c(-c3ccc(F)cc3)ncn2C2CCN(C)CC2)n1 [SB-222903],0
5,O=C(Nc1ccccc1F)NC1CCN(c2ccnc(Nc3ccc(F)cc3)n2)C1 (stereo not shown) [GSK1379722],0
6,O=C(NCCCN1CCCC1=O)c1cnc(NCc2cc(Cl)ccc2Cl)nc1NC1CCNCC1,0
7,O=c1cc(N2CCOCC2)nc2n(Cc3cccc(Cl)c3)ccn12 [GSK2296823],0
8,Nc1n[nH]c2nnc(-c3ccccc3)cc12 [SB-517389],0
9,O=C(Nc1n[nH]c2nc(-c3ccco3)c(Br)cc12)c1ccc(CN2CCCC2)cc1.O=C(O)[C@H](O)[C@@H](O)C(=O)O [SB-742352],0
10,Nc1nc(-c2cccnc2)c(-c2ccnc3ccccc23)s1 [GW684083],17
11,c1ccc(-c2ccc3c(-c4ccnc(Nc5ccc6c(c5)OCCO6)n4)cnn3n2)cc1 [GW818941],95.8
12,Nc1nc(-c2ccc3c(N)n[nH]c3c2)cc(N2CCC[C@@H](C(=O)Nc3ccccc3)C2)n1.O=C(O)C(F)(F)F.O=C(O)C(F)(F)F [GSK2288359],18
13,COC(=O)c1cccc(NC(=O)NCCNc2ccnc(Nc3ccc(F)cc3)n2)c1 [GSK1379883],5
14,COC(=O)c1c(-c2ccccc2)c2cc(Cl)ccc2c(=O)n1Cc1ccc(S(C)(=O)=O)cc1,0
15,FC(F)(F)c1ccc(-c2cc(-c3c[nH]nc3-c3ccccn3)ccn2)cc1 [GW599550],10
16,COc1ccc(NC(=O)c2ccc(-c3cc(-c4nnc(C)o4)ccc3C)cc2)cc1 [GW595885],7
17,Cl.Cl.c1ccc(-c2cc3ccncc3cc2OC2CCNCC2)cc1 [GSK1122999],0
18,CS(=O)(=O)CCNCc1nc(-c2ccc3ncnc(Nc4ccc(OCc5cccc(F)c5)c(Cl)c4)c3c2)cs1.Cl [GW583340],8

row,SMILES,%Inh [%]
1,Cn1ccc2ncnc(Oc3ccc(NC(=O)Nc4cccnc4)c(Cl)c3)c21,3
2,Fc1cccc(COc2ccc(Nc3ncnc4sc(-c5ccc[nH]5)cc34)cc2Cl)c1 [GW707818],26
3,Cl.Cn1ccc(-c2cccc(Nc3ccnc4cc(-c5nccs5)ccc34)c2)n1 [GW525701],4
4,CS(=O)(=O)CCNCc1ccc(-c2ccc3ncnc(Nc4ccc(OCc5ccccc5)c(Cl)c4)c3c2)o1.Cl [GW574783],0
5,COc1ccc(Nc2nccc(N3CCC(NC(=O)Nc4ccc5c(c4)OCO5)C3)n2)cc1 (stereo not shown) [GSK1379745],0
6,Fc1cccc(COc2ccc(Nc3ncnc4nn5ccccc5c34)cc2Cl)c1 [GW689066],12
7,Cc1ccc(O)cc1Nc1cc(C(F)(F)F)nc2ccc(-c3ccncc3)cc12 [GW630823],28
8,Cl.Fc1ccccc1COc1ccc(Nc2ncnc3ccc(-c4nnc(C(F)(F)F)o4)cc23)cc1Cl [GW424170],0
9,Clc1ccc(-c2cc(-c3c[nH]nc3-c3ccccn3)ccn2)cc1 [GW681251],19
10,C[C@H]1CC[C@@H](C(=O)Nc2ccccc2)CN1c1cc(-c2ccc3c(N)n[nH]c3c2)nc(N)n1 [GSK2283293],0
11,Oc1ccc2ncnc(Nc3ccc(OCc4ccccc4)cc3)c2c1 [GI262866],3
12,N#Cc1ccc(Oc2ccc(Nc3ncnc4cc[nH]c34)cc2Cl)cc1,36
13,CC(C)(C)c1ccc(-n2cnc3c(N)ncnc32)cc1 [SKF-97263],0
14,Cc1ccc(C)c(NC(=O)NCCNc2ccnc(Nc3ccc(F)cc3)n2)c1 [GSK1379878],100
15,CCn1c(-c2ccncc2)nc2cnccc21 [SB-735216],0
16,COc1ccc(NC(=O)Nc2ccc(C)c(-c3ccc(C(=O)Nc4ccncc4)cc3)c2)cc1 [GSK1398475],0
17,Clc1cc(Nc2ncnc3cc[nH]c23)ccc1OCc1ccccn1,35

# Tested on: STK33
# Details: concentration: 1 μM, replicates: in singlicate; n = 1
row,SMILES,%Inh [%]
1,CN1CCC(n2cnc(-c3ccc(F)cc3)c2-c2ccnc(NC3CCNCC3)n2)CC1 [SB-229482],0
2,COc1cc2ncnc(Nc3ccc(OCc4ccccc4Br)c(Cl)c3)c2cc1OC.Cl [GI261590],0
3,CC(=O)Nc1n[nH]c2ncc(-c3ccccc3)cc12 [SB-548492],0
4,CNc1nccc(-c2c(-c3ccc(F)cc3)ncn2C2CCN(C)CC2)n1 [SB-222903],13
5,O=C(Nc1ccccc1F)NC1CCN(c2ccnc(Nc3ccc(F)cc3)n2)C1 (stereo not shown) [GSK1379722],0
6,O=C(NCCCN1CCCC1=O)c1cnc(NCc2cc(Cl)ccc2Cl)nc1NC1CCNCC1,0
7,O=c1cc(N2CCOCC2)nc2n(Cc3cccc(Cl)c3)ccn12 [GSK2296823],0
8,Nc1n[nH]c2nnc(-c3ccccc3)cc12 [SB-517389],0
9,O=C(Nc1n[nH]c2nc(-c3ccco3)c(Br)cc12)c1ccc(CN2CCCC2)cc1.O=C(O)[C@H](O)[C@@H](O)C(=O)O [SB-742352],0
10,Nc1nc(-c2cccnc2)c(-c2ccnc3ccccc23)s1 [GW684083],14
11,c1ccc(-c2ccc3c(-c4ccnc(Nc5ccc6c(c5)OCCO6)n4)cnn3n2)cc1 [GW818941],17
12,Nc1nc(-c2ccc3c(N)n[nH]c3c2)cc(N2CCC[C@@H](C(=O)Nc3ccccc3)C2)n1.O=C(O)C(F)(F)F.O=C(O)C(F)(F)F [GSK2288359],0
13,COC(=O)c1cccc(NC(=O)NCCNc2ccnc(Nc3ccc(F)cc3)n2)c1 [GSK1379883],0
14,COC(=O)c1c(-c2ccccc2)c2cc(Cl)ccc2c(=O)n1Cc1ccc(S(C)(=O)=O)cc1,0
15,FC(F)(F)c1ccc(-c2cc(-c3c[nH]nc3-c3ccccn3)ccn2)cc1 [GW599550],0
16,COc1ccc(NC(=O)c2ccc(-c3cc(-c4nnc(C)o4)ccc3C)cc2)cc1 [GW595885],0
17,Cl.Cl.c1ccc(-c2cc3ccncc3cc2OC2CCNCC2)cc1 [GSK1122999],100
18,CS(=O)(=O)CCNCc1nc(-c2ccc3ncnc(Nc4ccc(OCc5cccc(F)c5)c(Cl)c4)c3c2)cs1.Cl [GW583340],0

row,SMILES,%Inh [%]
1,Cn1ccc2ncnc(Oc3ccc(NC(=O)Nc4cccnc4)c(Cl)c3)c21,0
2,Fc1cccc(COc2ccc(Nc3ncnc4sc(-c5ccc[nH]5)cc34)cc2Cl)c1 [GW707818],8
3,Cl.Cn1ccc(-c2cccc(Nc3ccnc4cc(-c5nccs5)ccc34)c2)n1 [GW525701],0
4,CS(=O)(=O)CCNCc1ccc(-c2ccc3ncnc(Nc4ccc(OCc5ccccc5)c(Cl)c4)c3c2)o1.Cl [GW574783],8
5,COc1ccc(Nc2nccc(N3CCC(NC(=O)Nc4ccc5c(c4)OCO5)C3)n2)cc1 (stereo not shown) [GSK1379745],3
6,Fc1cccc(COc2ccc(Nc3ncnc4nn5ccccc5c34)cc2Cl)c1 [GW689066],0
7,Cc1ccc(O)cc1Nc1cc(C(F)(F)F)nc2ccc(-c3ccncc3)cc12 [GW630823],24
8,Cl.Fc1ccccc1COc1ccc(Nc2ncnc3ccc(-c4nnc(C(F)(F)F)o4)cc23)cc1Cl [GW424170],0
9,Clc1ccc(-c2cc(-c3c[nH]nc3-c3ccccn3)ccn2)cc1 [GW681251],0
10,C[C@H]1CC[C@@H](C(=O)Nc2ccccc2)CN1c1cc(-c2ccc3c(N)n[nH]c3c2)nc(N)n1 [GSK2283293],0
11,Oc1ccc2ncnc(Nc3ccc(OCc4ccccc4)cc3)c2c1 [GI262866],8
12,N#Cc1ccc(Oc2ccc(Nc3ncnc4cc[nH]c34)cc2Cl)cc1,27
13,CC(C)(C)c1ccc(-n2cnc3c(N)ncnc32)cc1 [SKF-97263],0
14,Cc1ccc(C)c(NC(=O)NCCNc2ccnc(Nc3ccc(F)cc3)n2)c1 [GSK1379878],0
15,CCn1c(-c2ccncc2)nc2cnccc21 [SB-735216],0
16,COc1ccc(NC(=O)Nc2ccc(C)c(-c3ccc(C(=O)Nc4ccncc4)cc3)c2)cc1 [GSK1398475],0
17,Clc1cc(Nc2ncnc3cc[nH]c23)ccc1OCc1ccccn1,9
